High-throughput results from PubChem BioAssay.
Only some compounds are listed: those with a hit (about 2.8% of all), similar ones and a draw of the others.
POLH inh – blocks human DNA polymerase eta activity; Potency, µM (top dose mostly 114 µM), actives largely listed as inhibitors; 390,000 compounds, 1.2% hits; Q9Y253; recombinant Pol eta, fluorescent DNA replication assay
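Pol eta (10 nM) was preincubated with compounds for 15 min at room temperature, after which fluorescent replication substrate (50 nM final) was added to start the reaction. Fluorescence was read kinetically at 0 and 10 min.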
WRN helicase inh – blocks human WRN helicase; WRN helicase unwinding, fluorescent forked duplex, kinetic; 360,000 compounds, 0.46% hits; Potency, µM (top dose mostly 114 µM), actives largely listed as inhibitors; note: nearly all actives have a fitted effect of over 55% in size
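Fluorescence dequenching readout, ex 525 nm/em 598 nm, kinetic mode: forked duplex DNA (100 nM final) with adjacent fluorophore and quencher unwound by WRN (20 nM final) with 2 mM ATP. Compound preincubation 15 min, room temperature.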
Pol iota inh – inhibitors of human DNA polymerase iota. AID 588590. 390,000 compounds, 1% hits. Potency, µM (top dose mostly 115 µM), most hits filed as inhibitors. Pol iota fluorescent replication assay, 10 min
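Pol iota at 10 nM preincubated 15 min with compounds at room temperature; reaction started with fluorescent substrate, 50 nM final. Fluorescence read kinetically at 0 and 10 min; buffer-only wells as negative control.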
PI5P4Ka inh – inhibitors of human PI5P4K alpha; 330,000 compounds, 1.2% hits; P48426; PI5P4Kalpha enzyme, ADP-Glo luminescence, 60 min; active compounds read low; AID 652105; max response, %; active = max response of -50% or lower; inconclusive = between -30% and -50%; inactive = -30% or higher; note: value at the top dose of about 77 µM
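qHTS, 1536-well: enzyme/substrate mix, compound by pin tool, 5 microM ATP final; RT 60 min; ADP-Glo reagents 1 (45 min) then 2 (30 min); luminescence.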
Pol kappa inh – inhibitors of human DNA polymerase kappa; Q9UBT6; purified Pol kappa, fluorescent DNA synthesis assay, 10 min; Potency, µM (top dose mostly 107 µM), most hits filed as inhibitors; 400,000 compounds, 0.53% hits; AID 588579
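50 nM final substrate added after 15 min RT preincubation of 10 nM Pol kappa with compound; fluorescence read at 0 and 10 min.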
POLB inh – DNA polymerase beta (human) inhibition. 340,000 compounds, 1.3% hits. P06746. Pol beta primer extension/strand displacement, fluorescence kinetic. Potency, µM (highest dose often 114 µM), usual class: inhibitors
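Curves were derived by four-parameter Hill fits of normalized qHTS data. The kinetic fluorescent primer-extension read was taken at 0 and 10 min after 50 nM substrate, following a 15 min room-temperature preincubation of 10 nM enzyme with compounds.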
ADP-Glo counter – interferes with ADP-Glo detection without enzyme present; AID 743285; 1,100 tested, under 10 active; ADP-Glo detection counter-screen, luciferase luminescence, no enzyme; Potency, µM (doses to about 76.9 µM), usual class: inhibitors; shares compounds with PI5P4Ka inh
Large screens that a line does not name were inactive (follow-up assays come after a bar, where shown). Unless noted, calls come from the whole dose curve; as a rule, active = well fitted curve in the direction sought with a large enough effect; inconclusive = small, poorly fitted or top-dose-only effect, or another doubt; inactive = no such curve, though single readings can be large; an effect the other way counts as inactive or inconclusive.

Cc1ccccc1CN1[C@H](C)[C@H](c2ccccc2)OCCS1(=O)=O	none (no result: POLH inh, WRN helicase inh, PI5P4Ka inh, POLB inh)
O=Cc1ccc(-c2cccs2)s1	none (no result: POLB inh)
COc1cc(NC(=O)CC(C)S(=O)(=O)c2ccc3c(c2)CCN3C(C)=O)cc(OC)c1OC (stereo not given)	none (no result: WRN helicase inh, PI5P4Ka inh)
Cc1nc2ccc(NC(=O)c3ccc(Cl)c([N+](=O)[O-])c3)cc2s1	none
Cc1ccc(C)c(NC(=O)CSc2sc3c(O)cc(=O)[nH]c3c2C#N)c1	POLH inh 20µM, Pol iota inh 28µM, PI5P4Ka inh -64, Pol kappa inh inconclusive, POLB inh inconclusive | ADP-Glo counter inactive
COc1ccc(N2CC(C(=O)Nc3nc4ccc(S(C)(=O)=O)cc4s3)CC2=O)cc1 (stereo not given)	POLH inh inconclusive, Pol iota inh inconclusive, PI5P4Ka inh -53, POLB inh inconclusive | ADP-Glo counter inactive
Cc1cc([N+](=O)[O-])cc2c1NC(c1ccccn1)C1CC=CC21 (stereo not given)	POLH inh inconclusive, Pol iota inh inconclusive, PI5P4Ka inh -71 | ADP-Glo counter inactive
Cc1cc(NC(=O)CSc2sc3c(O)cc(=O)[nH]c3c2C#N)ccc1Br	POLH inh 28µM, Pol iota inh 56µM, PI5P4Ka inh -104, Pol kappa inh inconclusive, POLB inh inconclusive | ADP-Glo counter inactive
COc1cc(/C=C2\SC(=S)N(N3CCOCC3)C2=O)ccc1O	POLH inh inconclusive, Pol iota inh inconclusive
COc1cc2c(cc1OC)C(c1cc(-c3cc(Cl)ccc3Cl)oc1C)=NCC2	none (no result: POLH inh, WRN helicase inh, PI5P4Ka inh, POLB inh)
COc1ccccc1NC(=O)CSc1sc2c(O)cc(=O)[nH]c2c1C#N	POLH inh 20µM, WRN helicase inh 50µM, Pol iota inh 2.8µM, PI5P4Ka inh -66, Pol kappa inh 50µM, POLB inh 0.56µM | ADP-Glo counter inactive
O=[N+]([O-])c1cccc(N/N=C/c2cc([N+](=O)[O-])ccc2O)c1	Pol iota inh inconclusive, POLB inh inconclusive
Cc1cccc(C2Nc3ccccc3C(=O)N2c2ccc(F)cc2)n1 (stereo not given)	none | ADP-Glo counter inactive
C#CCOCCOCCOCCNc1nc(N2CCN(C(=O)CCCCCCCCCCNC(=O)[C@H](CCC(=O)O)n3cc(CCCCCN)nn3)CC2)nc(N2CCN(C(=O)CCCCCCCCCCNC(=O)[C@@H]([C@H](C)O)n3cc(C)nn3)CC2)n1	Pol iota inh inconclusive (no result: POLB inh)
O=C(Oc1cccc2c(O)cccc12)c1ccco1	Pol iota inh inconclusive, PI5P4Ka inh -54 (no result: POLB inh) | ADP-Glo counter inactive
COc1cc(C2CC(=O)N3CN(Cc4ccco4)CSC3=C2C#N)ccc1OCc1ccccc1 (stereo not given)	PI5P4Ka inh -59 | ADP-Glo counter inactive
CCOc1ccc(C(Nc2cccnc2)c2cc(Cl)c3cccnc3c2O)cc1 (stereo not given)	POLH inh inconclusive, PI5P4Ka inh -68 | ADP-Glo counter inactive
NC(=O)N/N=C/c1coc2ccc3ccccc3c2c1=O	none
CCOC(=O)c1noc2nc(C)n(CC(=O)NC(C)CC)c(=O)c12 (stereo not given)	none (no result: WRN helicase inh, PI5P4Ka inh)
COCc1cc(N2CCCCC2)nc(-c2ccccc2)n1	WRN helicase inh inconclusive, PI5P4Ka inh -74 | ADP-Glo counter inactive
N#Cc1c(SCC(=O)Nc2cccc(C(F)(F)F)c2)sc2c(O)cc(=O)[nH]c12	POLH inh 20µM, WRN helicase inh inconclusive, Pol iota inh inconclusive, PI5P4Ka inh -103, Pol kappa inh 25µM | ADP-Glo counter inactive
CCOC(=O)NC1(NC(C)C)Oc2ccccc2O1	Pol iota inh inconclusive
COc1ccc(-c2cc3nc4n(c(=O)c3s2)CCC4)cc1	none (no result: PI5P4Ka inh)
Cc1ccc2c(CC(=O)Nc3c(C(=O)c4ccc(F)cc4)oc4ccccc34)coc2c1	none (no result: WRN helicase inh, PI5P4Ka inh)
COCCNC(=O)C1Cc2c(-c3ccc(NC(C)=O)cc3)ccnc2O1 (stereo not given)	PI5P4Ka inh -66 (no result: POLH inh, Pol iota inh, Pol kappa inh, POLB inh) | ADP-Glo counter inactive
N#Cc1cc(-c2ccccc2)nn1-c1ccccc1	Pol iota inh inconclusive, PI5P4Ka inh -80 | ADP-Glo counter inactive
Cc1ccc2nccc(/C=C/c3ccc(N(C)C)cc3)c2c1	none (no result: POLH inh, WRN helicase inh, PI5P4Ka inh, POLB inh)
CCCN1C(=O)/C(=C\C=C2/Sc3ccccc3N2CCO)SC1=S	none
CCN(Cc1ccccc1)Cc1c(O)ccc2c(=O)c(-c3ccccc3Cl)c(C(F)(F)F)oc12	Pol iota inh inconclusive (no result: POLH inh, WRN helicase inh, PI5P4Ka inh)
COc1cc(OC)cc(-c2nnc(NC(=O)CCS(=O)(=O)c3ccc(C)cc3)o2)c1	Pol iota inh inconclusive, PI5P4Ka inh -50 (no result: POLB inh) | ADP-Glo counter inactive
Cc1ccc(NC(=O)c2sc(-n3nc(C)c(Cc4ccc5c(c4)OCO5)c3C)nc2C)cc1C	none (no result: WRN helicase inh, PI5P4Ka inh)
Cc1ccccc1N1CC(C(=O)Nc2nnc(SCC(=O)Nc3nccs3)s2)CC1=O (stereo not given)	POLH inh inconclusive, Pol iota inh inconclusive, PI5P4Ka inh inconclusive, POLB inh 50µM | ADP-Glo counter inactive
COCCn1c(=S)[nH]c2cc(C(=O)NCCc3ccccc3)ccc2c1=O	PI5P4Ka inh -58 | ADP-Glo counter inactive
COCCn1nnnc1C(c1cc2cc(OC)c(OC)cc2[nH]c1=O)N1CCN(c2ccc(O)cc2)CC1 (stereo not given)	WRN helicase inh inconclusive, Pol iota inh 45µM, PI5P4Ka inh -54 | ADP-Glo counter inactive
CCn1c2ccccc2c2cc(NC(=O)CSc3nnc(-c4ccc(OC)c(OC)c4)n3N)ccc21	none
N#Cc1c(NC(=O)C2CCCO2)sc2c1CCCCCC2 (stereo not given)	none
Cc1cc(NC(=O)CSc2nc3[nH]c(=O)cc(O)c3s2)ccc1Br	PI5P4Ka inh -58 (no result: POLB inh) | ADP-Glo counter inactive
Cc1ccccc1NN=Nc1nc2c([nH]1)c(=O)n(C)c(=O)n2C	none
Cc1ccc(S(=O)c2ccc(NC(=O)C3CC3)cc2C#N)cc1 (stereo not given)	PI5P4Ka inh -63 | ADP-Glo counter inactive
O=C(CCn1nnc2ccccc21)Nc1nnc(Cc2ccccc2)s1	POLH inh inconclusive, Pol iota inh inconclusive, PI5P4Ka inh -53, POLB inh inconclusive | ADP-Glo counter inactive
CCC(=O)Nc1c(C#N)c2nc3ccccc3nc2n1-c1ccc(C)cc1	none (no result: POLB inh)
O=C(CCN1C(=O)/C(=C\c2ccccc2)SC1=S)Nc1ccc(C(=O)O)cc1	WRN helicase inh inconclusive, Pol kappa inh inconclusive, POLB inh inconclusive
Cc1cccc(NC(=O)CNC(=O)c2sc3ccccc3c2Cl)n1	PI5P4Ka inh -51 (no result: POLB inh) | ADP-Glo counter inactive
CCOC(=O)C(=O)Nc1ccc(S(=O)(=O)Nc2nccc(C)n2)cc1	POLH inh inconclusive (no result: Pol iota inh, Pol kappa inh, POLB inh)
Cc1cc(NS(=O)(=O)c2ccc(NC(=O)COc3ccc(Br)cc3)cc2)nc(C)n1	PI5P4Ka inh -54 | ADP-Glo counter inactive
